PubChem BioAssay (NCATS)
Records with an inconclusive call do not appear. Unmarked numbers belong to inactive results. Calls follow the shape of the dose curve; as a rule, active = well fitted curve in the direction sought with a large enough effect; inconclusive = small, poorly fitted or top-dose-only effect, or another doubt; inactive = no such curve, though single readings can be large; an effect the other way counts as inactive or inconclusive.

Assay: Cell Viability - N2a (AID 540);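 also: cells exposed to compound for 40 h at 37 °C; plate controls were DMSO alone for no effect and tamoxifen control for full effect; nearly all actives have a fitted effect of over 45% in size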
Settings: N2a mouse neuroblastoma cell viability; series mostly up to 92.2 µM; activity change, negative = cytotoxicity: at the top concentration
Summary of the method: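 In this qHTS cytotoxicity screen, ATP-dependent luciferase luminescence reports viable N2a cells after a 40 hr compound exposure in complete culture medium. Potencies are AC50 values from standard Hill equation fits.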

Compared with `Cc1occc(=O)c1O`, `CC1=CC(=O)CC(C)(C)C1(O)/C=C/C(C)=C\C(=O)O` (stereo not given) is higher in “activity change, negative = cytotoxicity” value: -1.18% for the first, 3.24% for the second.

With `COS(C)(=O)=O` the “activity change, negative = cytotoxicity” value was 4.92%.

Assay: Cell Viability - NIH 3T3 (AID 541);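 also: cells exposed to compound for 40 hours; plate controls were DMSO alone for no effect and tamoxifen positive control for full effect; nearly all actives have a fitted effect of over 25% in size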
Settings: NIH 3T3 cell viability, qHTS; series mostly up to 92.2 µM; activity change, negative = cytotoxicity: at the top concentration
Summary of the method: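 In this cytotoxicity screen, acute toxicity is scored as an ATP drop measured by CellTiter-Glo in NIH 3T3 fibroblasts following a 40 hr, 37 °C incubation with compound.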

Going from `Cc1occc(=O)c1O` to `CC1=CC(=O)CC(C)(C)C1(O)/C=C/C(C)=C\C(=O)O` (stereo not given), the “activity change, negative = cytotoxicity” value rises from 1.19% to 5.67%.

With `COS(C)(=O)=O` the “activity change, negative = cytotoxicity” value was -2.38%.

Assay: Cell Viability - HUV-EC-C (AID 542);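 also: cells exposed to compound for 40 hours; % is scaled to controls: 0 for no effect and ±100 for the full control effect; nearly all actives have a fitted effect of over 35% in size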
Settings: HUV-EC-C endothelial cell viability, qHTS; series mostly up to 92.2 µM; activity change, negative = cytotoxicity: at the top concentration
Summary of the method: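 Concentration-dependent ATP loss in HUV-EC-C cells is the measure. Exposure lasts 40 hr at 37 °C; luminescence follows CellTiter-Glo addition, and Hill fits give AC50.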

Compared with `Cc1occc(=O)c1O`, `CC1=CC(=O)CC(C)(C)C1(O)/C=C/C(C)=C\C(=O)O` (stereo not given) is lower in “activity change, negative = cytotoxicity” value: 13.3% for the first, -6.34% for the second.

With `COS(C)(=O)=O` the “activity change, negative = cytotoxicity” value was -1.47%.

Assay: Cell Viability - H-4-II-E (AID 543);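 also: cells exposed to compound for 40 hours; % is scaled to controls: 0 for no effect and ±100 for the full control effect; nearly all actives have a fitted effect of over 35% in size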
Settings: H-4-II-E rat hepatoma viability; series mostly up to 92.2 µM; activity change, negative = cytotoxic: at the top concentration
Summary of the method: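 AC50 from Hill-modelled qHTS concentration-response curves. H-4-II-E rat hepatoma cells in complete medium, 40 hr exposure at 37 °C, viability by CellTiter-Glo ATP luminescence.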

Compared with `Cc1occc(=O)c1O`, `CC1=CC(=O)CC(C)(C)C1(O)/C=C/C(C)=C\C(=O)O` (stereo not given) is higher in “activity change, negative = cytotoxic” value: -5.33% for the first, -4.22% for the second.

With `COS(C)(=O)=O` the “activity change, negative = cytotoxic” value was -5.34%.

Assay: Cell Viability - SH-SY5Y (AID 544);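 also: cells exposed to compound for 40 hours; 0% = DMSO alone and -100% = 100 µM tamoxifen; nearly all actives have a fitted effect of over 55% in size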
Settings: SH-SY5Y neuroblastoma cell viability; series mostly up to 92.2 µM; viability change, negative = cytotoxic: at the top concentration
Summary of the method: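 Quantitative HTS in SH-SY5Y neuroblastoma cells, 40 hr treatment at 37 °C, ATP content by luciferase luminescence; AC50 from Hill fits.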

Going from `Cc1occc(=O)c1O` to `CC1=CC(=O)CC(C)(C)C1(O)/C=C/C(C)=C\C(=O)O` (stereo not given), the “viability change, negative = cytotoxic” value falls from -1.99% to -10.5%.

With `COS(C)(=O)=O` the “viability change, negative = cytotoxic” value was -8.98%.
